Measured values published in PubChem BioAssay (NCATS).
Results filed as inconclusive are left out. Calls of active or inactive are those of the source. Unless noted, the call rests on the fitted dose curve; in most records, active means well fitted curve in the direction sought with a large enough effect; inconclusive means small, poorly fitted or top-dose-only effect, or another doubt; inactive means no such curve, though single readings can be large; an effect the other way counts as inactive or inconclusive.

What was measured:
[1] = Cytotoxicity counterscreen for NFkB agonists and antagonists (AID 624476);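 further: potency means the concentration at half of the fitted maximal effect; cells exposed to compound for 48 hours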
[2] = qHTS Assay for Identification of Small Molecule Antagonists for NFkB Signaling Pathway. (AID 624479; calls by dose curve;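 further: pathway stimulated with TNF alpha; potency means the concentration at half of the fitted maximal effect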)
[3] = Cell Proliferation Assay against the TMD8 Cell Line (AID 651645); conditions: TMD8 DLBCL cell line proliferation/viability; at 46.1 µM (top of the series);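 further: cells exposed to compound for 48 h before reading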
Method in brief: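 500 TMD8 cells/well, RPMI + Glutamax, no phenol red, 5% FBS; cpd added immediately; 48 h, 37C, 5% CO2; CellTiter-Glo, luminescence. Controls: DMSO = 100%, bortezomib 9.2 uM final = 0%.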

[4] = Cell Proliferation Assay against the HBL1 Cell Line (AID 651646); conditions: HBL1 DLBCL cells; at 46.1 µM (top of the series);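 further: cells exposed to compound for 48 h before reading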
Method in brief: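 After a 48 h incubation of 500 HBL1 cells/well in phenol red-free RPMI plus 5% FBS, relative luciferase units from CellTiter-Glo gave percent activity against DMSO and 9.2 uM bortezomib (final) controls.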

[5] = Cell Proliferation Assay against the TMD8 Cell Line (Caspase readout at 16 hrs) (AID 651712); further: potency means the concentration at half of the fitted maximal effect
Method in brief: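 16 h, 37 °C, TMD8 (500 cells/well), RPMI/5% FBS no phenol red; Caspase-Glo 3/7, 15 min RT, luminescence; %act: DMSO 0, bortezomib 9.2 uM final 100.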

Row | Compound | Potency [1] | Potency [2] | viability (% of control) [3] [%] | viability, percent of control [4] [%] | Potency [5]
1 | Cc1ccc(-c2ncn(-c3ccc(Nc4nccc(-c5cccc(N6CCOCC6)c5)n4)cc3)n2)cn1 | 0.935 µM (active) | 0.237 µM (active) | 0.9 | 0.21 | 0.0105 µM (active)
2 | COc1cc2c(Oc3ccc(NC(=O)C4(C(=O)Nc5ccc(F)cc5)CC4)cc3F)ccnc2cc1OCCCN1CCOCC1 | 16.6 µM (active) | 16.8 µM (active) | 2.25 | 3.9 | inactive
3 | Cc1ccc(C(=O)Nc2cccc(C(F)(F)F)c2)cc1-c1ccc2nc(NCCN3CCOCC3)ncc2c1 | 20.9 µM (active) | 4.73 µM (active) | 0.164 | 0.88 | –
